Drawing on ChEMBL document CHEMBL2218924, “A broad activity screen in support of a chemogenomic map for kinase signalling research and drug discovery” (Biochem J, 2013), this text covers residual activity for one molecule.

The target of assay [1] is T1, Serine/threonine-protein kinase TBK1 (Homo sapiens) (UniProt Q9UHD2).
T1 sequence (whole entry): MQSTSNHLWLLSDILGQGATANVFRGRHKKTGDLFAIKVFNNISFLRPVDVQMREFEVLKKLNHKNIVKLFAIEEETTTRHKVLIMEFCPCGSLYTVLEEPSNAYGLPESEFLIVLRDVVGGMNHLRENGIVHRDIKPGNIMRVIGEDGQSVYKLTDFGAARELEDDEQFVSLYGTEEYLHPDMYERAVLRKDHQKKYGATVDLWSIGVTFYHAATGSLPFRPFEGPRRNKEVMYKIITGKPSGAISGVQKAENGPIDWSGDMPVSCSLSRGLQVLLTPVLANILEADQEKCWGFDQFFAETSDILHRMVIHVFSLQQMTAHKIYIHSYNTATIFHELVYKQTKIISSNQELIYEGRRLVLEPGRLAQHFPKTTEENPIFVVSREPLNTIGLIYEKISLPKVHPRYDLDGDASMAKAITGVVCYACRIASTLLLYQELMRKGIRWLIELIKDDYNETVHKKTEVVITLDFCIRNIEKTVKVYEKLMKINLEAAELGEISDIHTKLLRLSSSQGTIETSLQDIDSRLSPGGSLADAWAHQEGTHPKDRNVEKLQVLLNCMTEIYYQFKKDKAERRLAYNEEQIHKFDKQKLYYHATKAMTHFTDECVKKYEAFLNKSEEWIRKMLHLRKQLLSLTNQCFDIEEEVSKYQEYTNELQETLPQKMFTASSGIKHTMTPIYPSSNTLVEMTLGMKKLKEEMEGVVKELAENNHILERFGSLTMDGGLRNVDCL
The note with it: at 10 µM.

For assay [2], the target named is T2, TGF-beta receptor type-1 (Homo sapiens) (UniProt P36897).
T2 sequence (whole entry): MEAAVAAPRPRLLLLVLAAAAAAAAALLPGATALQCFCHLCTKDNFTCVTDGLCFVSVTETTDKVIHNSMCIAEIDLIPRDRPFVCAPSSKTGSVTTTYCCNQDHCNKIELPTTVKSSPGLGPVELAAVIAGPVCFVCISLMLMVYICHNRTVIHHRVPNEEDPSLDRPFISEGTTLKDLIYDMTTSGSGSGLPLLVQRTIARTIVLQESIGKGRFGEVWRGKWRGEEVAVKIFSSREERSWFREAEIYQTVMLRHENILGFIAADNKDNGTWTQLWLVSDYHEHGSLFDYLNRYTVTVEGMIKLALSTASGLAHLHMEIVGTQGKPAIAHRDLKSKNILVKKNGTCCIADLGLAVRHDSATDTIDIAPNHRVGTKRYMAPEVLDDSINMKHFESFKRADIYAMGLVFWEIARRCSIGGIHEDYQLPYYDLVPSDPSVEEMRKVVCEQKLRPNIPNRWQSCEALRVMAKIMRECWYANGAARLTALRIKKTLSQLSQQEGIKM
Particulars: at 1 µM.

Assay [3] addresses T2, TGF-beta receptor type-1 (Homo sapiens). Particulars: at 10 µM.
Assay [4] has as its target Insulin-like growth factor 1 receptor (Homo sapiens) (UniProt P08069). Particulars: at 1 µM.
For assay [5] the target is unchanged. The note with it: at 10 µM.
Assay [6] has as its target T3, Inhibitor of nuclear factor kappa-B kinase subunit alpha (Homo sapiens) (UniProt O15111).
T3 sequence (whole entry): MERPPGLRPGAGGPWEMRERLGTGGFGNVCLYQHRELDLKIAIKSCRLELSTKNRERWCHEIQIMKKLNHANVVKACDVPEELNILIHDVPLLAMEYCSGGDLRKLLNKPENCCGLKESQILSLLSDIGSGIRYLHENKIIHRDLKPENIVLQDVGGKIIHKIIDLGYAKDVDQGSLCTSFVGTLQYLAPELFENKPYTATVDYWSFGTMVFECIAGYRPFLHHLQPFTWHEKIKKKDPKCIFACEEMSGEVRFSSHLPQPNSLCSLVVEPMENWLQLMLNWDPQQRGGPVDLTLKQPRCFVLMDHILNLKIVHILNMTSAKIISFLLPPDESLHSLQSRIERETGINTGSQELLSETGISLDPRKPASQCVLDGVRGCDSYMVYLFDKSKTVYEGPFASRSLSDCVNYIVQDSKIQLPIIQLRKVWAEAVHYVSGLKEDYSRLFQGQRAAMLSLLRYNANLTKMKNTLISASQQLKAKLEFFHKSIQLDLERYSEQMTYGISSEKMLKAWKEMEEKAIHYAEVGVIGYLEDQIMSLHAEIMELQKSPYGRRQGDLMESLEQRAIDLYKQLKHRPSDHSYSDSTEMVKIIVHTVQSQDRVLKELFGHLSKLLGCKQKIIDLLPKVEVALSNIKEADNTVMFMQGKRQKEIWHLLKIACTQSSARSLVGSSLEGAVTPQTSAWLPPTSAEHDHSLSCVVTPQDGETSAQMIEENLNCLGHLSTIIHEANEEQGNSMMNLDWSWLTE
Particulars: at 1 µM.

The target in assay [7] is T3, Inhibitor of nuclear factor kappa-B kinase subunit alpha (Homo sapiens). Particulars: at 10 µM.
Assay [8] deals with T4, Inhibitor of nuclear factor kappa-B kinase subunit beta (Homo sapiens) (UniProt O14920).
T4 sequence (whole entry): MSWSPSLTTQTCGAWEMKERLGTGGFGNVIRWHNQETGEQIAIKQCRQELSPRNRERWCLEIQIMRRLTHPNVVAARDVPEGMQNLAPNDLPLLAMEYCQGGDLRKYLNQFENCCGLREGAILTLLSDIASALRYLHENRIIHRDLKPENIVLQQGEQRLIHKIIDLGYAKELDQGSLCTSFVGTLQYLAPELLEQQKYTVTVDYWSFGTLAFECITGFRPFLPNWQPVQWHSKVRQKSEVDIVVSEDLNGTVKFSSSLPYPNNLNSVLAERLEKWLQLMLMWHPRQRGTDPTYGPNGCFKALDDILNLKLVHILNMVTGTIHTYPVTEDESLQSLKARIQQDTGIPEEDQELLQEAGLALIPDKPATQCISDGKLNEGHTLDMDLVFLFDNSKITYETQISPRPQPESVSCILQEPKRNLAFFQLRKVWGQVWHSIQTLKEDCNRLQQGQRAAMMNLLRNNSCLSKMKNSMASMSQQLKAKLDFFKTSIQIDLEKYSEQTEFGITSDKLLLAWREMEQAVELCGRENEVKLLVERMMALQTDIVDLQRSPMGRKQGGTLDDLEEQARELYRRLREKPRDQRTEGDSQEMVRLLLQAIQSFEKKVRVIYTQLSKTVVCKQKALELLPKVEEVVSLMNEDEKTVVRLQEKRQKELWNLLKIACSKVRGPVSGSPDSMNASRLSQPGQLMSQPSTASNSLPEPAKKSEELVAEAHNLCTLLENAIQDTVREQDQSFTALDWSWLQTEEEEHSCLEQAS
Particulars: at 1 µM.

Assay [9] concerns the target T4, Inhibitor of nuclear factor kappa-B kinase subunit beta (Homo sapiens). Particulars: at 10 µM.
In assay [10] the target is Insulin receptor (Homo sapiens) (UniProt P06213). Particulars: at 1 µM.
Sequence of Insulin receptor (Homo sapiens) (P06213 28-758 limits assumed): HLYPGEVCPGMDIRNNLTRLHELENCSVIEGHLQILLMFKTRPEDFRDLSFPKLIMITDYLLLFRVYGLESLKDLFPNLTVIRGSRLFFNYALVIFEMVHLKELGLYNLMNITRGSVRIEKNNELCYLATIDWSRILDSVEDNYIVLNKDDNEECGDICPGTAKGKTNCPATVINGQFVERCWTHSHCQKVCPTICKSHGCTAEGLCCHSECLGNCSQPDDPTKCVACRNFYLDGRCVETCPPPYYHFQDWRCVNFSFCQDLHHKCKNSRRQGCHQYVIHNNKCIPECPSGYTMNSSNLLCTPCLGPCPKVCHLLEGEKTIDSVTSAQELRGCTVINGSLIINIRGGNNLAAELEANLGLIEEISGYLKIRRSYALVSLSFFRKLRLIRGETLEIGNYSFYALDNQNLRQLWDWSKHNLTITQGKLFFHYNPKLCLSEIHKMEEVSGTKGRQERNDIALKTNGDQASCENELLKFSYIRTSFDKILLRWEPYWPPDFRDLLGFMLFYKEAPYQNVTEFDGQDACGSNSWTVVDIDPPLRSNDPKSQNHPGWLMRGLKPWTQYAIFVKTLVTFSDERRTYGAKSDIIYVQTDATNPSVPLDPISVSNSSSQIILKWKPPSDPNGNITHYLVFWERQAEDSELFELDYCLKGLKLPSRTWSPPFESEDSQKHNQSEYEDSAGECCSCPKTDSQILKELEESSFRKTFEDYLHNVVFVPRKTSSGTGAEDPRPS
Sequence of Insulin receptor (Homo sapiens) (P06213 763-1382 limits assumed): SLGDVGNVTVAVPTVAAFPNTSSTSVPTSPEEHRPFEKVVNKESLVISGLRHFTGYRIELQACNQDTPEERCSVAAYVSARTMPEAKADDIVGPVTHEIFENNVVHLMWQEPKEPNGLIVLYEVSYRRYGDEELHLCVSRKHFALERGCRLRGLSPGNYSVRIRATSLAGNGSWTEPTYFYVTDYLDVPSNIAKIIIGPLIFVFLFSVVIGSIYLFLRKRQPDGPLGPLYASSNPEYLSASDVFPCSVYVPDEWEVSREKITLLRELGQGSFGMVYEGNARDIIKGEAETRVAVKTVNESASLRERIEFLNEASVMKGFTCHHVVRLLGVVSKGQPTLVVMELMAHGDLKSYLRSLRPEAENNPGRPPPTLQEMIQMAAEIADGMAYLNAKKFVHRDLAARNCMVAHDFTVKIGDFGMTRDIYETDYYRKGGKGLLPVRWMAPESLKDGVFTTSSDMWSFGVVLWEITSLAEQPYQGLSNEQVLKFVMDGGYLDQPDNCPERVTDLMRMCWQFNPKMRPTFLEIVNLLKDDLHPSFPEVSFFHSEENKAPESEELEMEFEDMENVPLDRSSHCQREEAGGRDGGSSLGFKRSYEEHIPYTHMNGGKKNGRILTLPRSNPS

Sequence of Insulin-like growth factor 1 receptor (Homo sapiens) (P08069 31-736 limits assumed): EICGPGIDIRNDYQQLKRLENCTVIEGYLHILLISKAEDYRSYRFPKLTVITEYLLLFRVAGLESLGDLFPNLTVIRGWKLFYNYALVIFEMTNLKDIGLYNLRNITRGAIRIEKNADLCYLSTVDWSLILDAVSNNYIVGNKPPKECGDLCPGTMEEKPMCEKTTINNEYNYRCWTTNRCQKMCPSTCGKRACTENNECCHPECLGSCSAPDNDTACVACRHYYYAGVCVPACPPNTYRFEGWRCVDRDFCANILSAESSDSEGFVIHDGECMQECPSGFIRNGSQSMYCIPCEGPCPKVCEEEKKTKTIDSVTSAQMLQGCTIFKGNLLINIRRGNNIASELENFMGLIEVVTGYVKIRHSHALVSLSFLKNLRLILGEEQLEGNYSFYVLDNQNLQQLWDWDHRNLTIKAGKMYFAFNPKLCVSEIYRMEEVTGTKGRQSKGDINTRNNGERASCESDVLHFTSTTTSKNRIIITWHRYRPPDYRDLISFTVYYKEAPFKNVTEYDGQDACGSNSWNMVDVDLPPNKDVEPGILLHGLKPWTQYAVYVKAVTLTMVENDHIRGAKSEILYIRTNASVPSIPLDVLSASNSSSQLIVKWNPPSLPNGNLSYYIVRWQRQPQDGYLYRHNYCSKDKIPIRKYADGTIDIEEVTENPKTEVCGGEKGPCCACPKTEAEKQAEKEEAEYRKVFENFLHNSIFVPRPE
Sequence of Insulin-like growth factor 1 receptor (Homo sapiens) (P08069 741-1367 limits assumed): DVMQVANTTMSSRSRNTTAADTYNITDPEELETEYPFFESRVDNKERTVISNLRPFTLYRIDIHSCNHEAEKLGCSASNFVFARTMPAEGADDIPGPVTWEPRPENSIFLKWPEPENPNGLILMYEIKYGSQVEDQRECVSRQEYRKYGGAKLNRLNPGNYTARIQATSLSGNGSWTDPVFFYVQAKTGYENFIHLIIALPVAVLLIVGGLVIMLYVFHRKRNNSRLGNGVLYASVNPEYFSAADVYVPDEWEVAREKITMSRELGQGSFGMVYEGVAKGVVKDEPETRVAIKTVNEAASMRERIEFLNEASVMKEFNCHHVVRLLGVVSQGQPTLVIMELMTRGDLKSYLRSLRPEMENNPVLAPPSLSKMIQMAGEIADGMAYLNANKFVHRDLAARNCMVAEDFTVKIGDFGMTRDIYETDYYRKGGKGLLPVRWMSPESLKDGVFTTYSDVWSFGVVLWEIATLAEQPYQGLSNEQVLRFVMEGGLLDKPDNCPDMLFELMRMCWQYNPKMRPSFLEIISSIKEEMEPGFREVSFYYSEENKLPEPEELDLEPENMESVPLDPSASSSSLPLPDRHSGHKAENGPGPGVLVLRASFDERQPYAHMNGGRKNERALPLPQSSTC

As a reminder, the residual activity is the signal under treatment as a percentage of the control signal. For `O=C1c2ccccc2-[n+]2ccc3c([nH]c4ccccc43)c21`, the residual activity in [1] stood at 53%; in assay [2], 81%; in assay [3] it was 78%; in assay [4] it was 86%; in assay [5], 92%; in assay [6], 108%. Besides, the residual activity in assay [7] worked out at 108%; in assay [8], 113%; in assay [9], 97%; in [10] it was 84%.
